Data as given in PubChem BioAssay (NCATS).
Results filed as inconclusive are left out. Active and inactive are the calls of the source. Unless noted, calls come from the whole dose curve; as a rule, active = well fitted curve in the direction sought with a large enough effect; inconclusive = small, poorly fitted or top-dose-only effect, or another doubt; inactive = no such curve, though single readings can be large; an effect the other way counts as inactive or inconclusive.

How the values were obtained:
[1] = target: Lysosomal acid glucosylceramidase (Homo sapiens) (UniProt P04062); assay: Glucocerebrosidase-p2 (AID 348; in the data active = potency below about 10 µM; note: potency is the fitted concentration of half-maximal effect); conditions: purified GBA, blue fluorogenic substrate, 40 min
In short: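 Normal human glucocerebrosidase (0.2 nM) with blue fluorogenic substrate (80 uM final) in citrate/phosphate pH 5.9 with 10mM sodium taurocholate, 0.01% tween-20; 40 min RT, NaOH/glycine stop; fluorescence Ex 365/Em 440; AC50 from a titration from 0.6 nM upwards.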

[2] = AP1 Signaling Pathway (AID 357; active = well fitted curve in either direction with a large enough effect, not every such curve was filed as active;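 note: ME-180 reporter cells stimulated with EGF at its EC50 level; % is set by controls: 0 for no effect and ±100 for the full control effect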); conditions: ME-180 AP-1-bla reporter, EGF-induced, beta-lactamase ratio, 5 h; at 7.69 µM (top of the series) unless noted
In short: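 A ratiometric CCF4 readout (405 nm excitation; 460 and 530 nm emission) quantified AP-1-driven beta-lactamase in ME-180 cells after 5 h with compound and EC50 EGF; AC50 values were derived for activators and inhibitors.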

[3] = NFAT Signaling Pathway (AID 444; active = well fitted curve in either direction with a large enough effect, not every such curve was filed as active;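 note: carbachol stimulus at about its EC50 of 1 µM final; % is set by controls: 0 for no effect and ±100 for the full control effect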); conditions: Jurkat NFAT-bla M1, carbachol, beta-lactamase ratio, 5 h; at 7.69 µM (top of the series) unless noted
In short: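 Jurkat cells with NFAT-driven β-lactamase reporter and co-expressed M1 receptor, stimulated with carbachol (final 1 uM, ~EC50), compound titration, 5 h at 37 °C. CCF4 loaded 1 h at RT; 460/530 nm ratio gave %activity and AC50.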

[4] = Stat Signaling Pathway (AID 446; active = well fitted curve in either direction with a large enough effect, not every such curve was filed as active;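 note: ME-180 cervical cancer cells given 40 pM IL-6 alongside compound; SIE-controlled beta-lactamase reporter measured as 460/530 nm FRET emission ratio; % is set by controls: 0 for no effect and ±100 for the full control effect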); conditions: ME-180 (cervical carcinoma) SIE beta-lactamase reporter, IL-6 stimulated, 5 h; at 7.69 µM (top of the series) unless noted
In short: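 FRET read-out (405 nm excitation, 460/530 nm emission) of a beta-lactamase reporter under a STAT-inducible element in ME-180 cervical carcinoma cells. Cells with compound receive 40 pM IL-6 for 5 h. Values are normalised to AC90 stimulation and AC90 JAK-inhibitor controls.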

[5] = target: Glucocorticoid receptor (Homo sapiens) (UniProt P04150); assay: GR-GFP Redistribution (AID 450;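 active = compounds whose dose series gives a full or clear partial fitted curve of increased nuclear translocation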; note: potency is the fitted concentration of half-maximal effect); conditions: U2OS GR-GFP nuclear translocation, laser cytometry, 2 h
[6] = target: Glucocorticoid receptor (Homo sapiens) (UniProt P04150); assay: GR-EFC Redistribution (AID 451; calls by dose curve; note: potency is the fitted concentration of half-maximal effect); conditions: CHO-K1 GR-EFC translocation, beta-gal luminescence, 2 h
In short: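 CHO-K1 cells expressing nuclear EA and GR-ED fragments of b-gal; compounds titrated up to 46 uM final, 2 h at 37 C. GR nuclear translocation read as complemented b-gal luminescence after 1 h RT detection.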

[7] = target: Mitogen-activated protein kinase 10 (Mus musculus) (UniProt Q61831); assay: JNK3 AlphaScreen Assay (AID 530; active = well fitted curve in either direction with a large enough effect, not every such curve was filed as active;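 note: kinase came from lysate of stimulated human HepG2 cells; signal reports phosphorylation of biotinylated GST-cJun 1-79 at Ser73 with 10 µM ATP; % is set by controls: 0 for no effect and ±100 for the full control effect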); conditions: JNK3 lysate, c-Jun phosphorylation; series mostly up to 57.1 µM
In short: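 HepG2 lysate (IL-1b/TNFa pre-activated) + biotin-GST-cJun 1-79 + anti-pSer73 cJun; cpd titration, 15 min RT; ATP 10 uM start; Tris pH 7.6, MgCl2, DTT, vanadate; beads in EDTA buffer; AlphaScreen.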

[8] = target: 3',5'-cyclic-AMP phosphodiesterase 4B (Homo sapiens) (UniProt Q07343); assay: qHTS Assay for Inhibitors of PDE-IV (AID 607; active = well fitted activation curve with a large enough effect in the main read-out, with a control signal flat, not every such curve was filed as active; note: % of control where 0% means no effect); conditions: HEK293 ACTOne CNG channel cells, membrane potential fluorescence; series mostly up to 22.9 µM
In short: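 Cell-based read-out of cAMP via a modified cyclic nucleotide-gated channel and membrane potential dye (535/590 nm) in HEK293 cells expressing PDE4 endogenously. Compounds tested up to 22.9 uM final; 100 uM RO 20-1724 reference.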

[9] = qHTS Assay for Lipid Storage Modulators (AID 1519; calls by dose curve); conditions: Drosophila S3 cells, BODIPY lipid droplet/cell ratio, laser cytometry, cells loaded with oleic acid; for activity change, negative = inhibition: at 57.5 µM (top of the series)
In short: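 Cells seeded at 5,000 per well were treated with compounds over a concentration series and loaded with oleic acid (400 uM, as added). Lipid droplet fluorescence (488 nm excitation, 500-530 nm channel) was read by laser-scanning cytometry and normalized to 20 uM Triacsin C.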

[10] = target: Dual specificity protein kinase CLK4 (Homo sapiens) (UniProt Q9HAZ1); assay: qHTS Assay for Inhibitors of CDC-like Kinase 4 (Kinase-Glo Assay) (AID 1770); conditions: recombinant Clk4, Kinase-Glo ATP depletion luminescence; series mostly up to 66.7 µM; note: nearly all actives have a fitted effect of over 65% in size; note: potency is the fitted concentration of half-maximal effect
In short: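 Inhibition was judged from remaining ATP, measured by Ultra-Glo luciferase bioluminescence after Clk4 (25 nM) had acted on RS peptide at 1 uM ATP for 4.5 hours, room temperature.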

[11] = target: Dual specificity protein kinase CLK4 (Homo sapiens) (UniProt Q9HAZ1); assay: qHTS Assay for Inhibitors of CDC-like Kinase 4 (ADP-Glo Assay) (AID 1771); conditions: recombinant CLK4, ADP-Glo luminescence; series mostly up to 80 µM; note: nearly all actives have a fitted effect of over 70% in size; note: potency is the fitted concentration of half-maximal effect
In short: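 25 nM Clk4, 100 uM RS peptide, 1 uM ATP (final); 2 mM MgCl2, 0.5 mM EGTA, 2.5 mM DTT, 0.01% Triton X-100; 1 hr RT. ADP-Glo readout: ATP depletion 45 min, conversion/luciferase 30 min, luminescence.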

[12] = target: Dual specificity protein kinase CLK4 (Homo sapiens) (UniProt Q9HAZ1); assay: qHTS Assay for Inhibitors of CDC-like Kinase 4 (ADP-FP Assay) (AID 1795); conditions: Transcreener ADP fluorescence polarization; series mostly up to 50 µM; note: nearly all actives have a fitted effect of over 60% in size; note: potency is the fitted concentration of half-maximal effect
In short: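 Inhibition of ADP formation by 6.25 nM Clk4 is measured using 1 uM ATP and 100 uM RS repeat peptide over one hour. Produced ADP displaces a fluorescent tracer from antibody, lowering polarization.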

[13] = target: Ubiquitin carboxyl-terminal hydrolase 1 (Homo sapiens) (UniProt O94782); assay: Inhibitors of USP1/UAF1: Pilot qHTS (AID 504865); conditions: purified USP1/UAF1, Ub-rhodamine cleavage fluorescence; series mostly up to 54.9 µM;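 note: rhodamine fluorescence freed from ubiquitin-rhodamine substrate followed over time; top concentration of the series differs between compounds; % is set by controls: 0 for no effect and ±100 for the full control effect; nearly all actives have a fitted effect of over 35% in size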
In short: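 Kinetic fluorescence assay: 1nM USP1/UAF1, 15 min compound preincubation, then 150nM Ub-Rho; 480/540 nm.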

[14] = Primary qHTS for small molecule stabilizers of the endoplasmic reticulum resident proteome: Secreted ER Calcium Modulated Protein (SERCaMP) assay (AID 1508630); conditions: SH-SY5Y GLuc-SERCaMP (Gaussia luciferase released on ER calcium loss) secretion, thapsigargin, luminescence; series mostly up to 38.4 µM; note: % is set by controls: 0 for no effect and ±100 for the full control effect
In short: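 The SH-SY5Y reporter protocol was run at 3 concentrations up to 38.3 uM (primary) or 11 concentrations (follow-up): 16 h compound, 100 nM thapsigargin for 4 h, then extracellular luciferase luminescence.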

[15] = target: Cytochrome P450 3A4 (Homo sapiens) (UniProt P08684); assay: qHTS Assay for Inhibitors and Substrates of Cytochrome P450 3A4 (AID 884); conditions: recombinant CYP3A4, Luciferin-PPXE luminescence; series mostly up to 57.1 µM; note: potency is the fitted concentration of half-maximal effect; nearly all actives have a fitted effect of over 50% in size
In short: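 Luminescent readout of luciferin produced by CYP3A4 (20 nM) dealkylation of Luciferin-PPXE, 25 uM (its KM). NADPH-driven reaction ran 60 min at RT after 10 min compound preincubation; data scaled to 57 uM ketoconazole as 100% inhibition.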

[16] = target: Cytochrome P450 3A4 (Homo sapiens) (UniProt P08684); assay: qHTS Assay for Activators of Cytochrome P450 3A4 (AID 885); conditions: recombinant CYP3A4, Luciferin-PPXE luminescence, 60 min; series mostly up to 57.1 µM; note: nearly all actives have a fitted effect of over 65% in size
In short: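 Luminescent readout of luciferin formed from 25 uM Luciferin-PPXE (KM level) by 20 nM CYP3A4 in 200 mM KPO4, with 60 min NADPH-driven reaction at room temperature after 10 min compound exposure. Ketoconazole (57 uM) defined 100% inhibition.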

[17] = measured here: cell count channel max response
[18] = measured here: lipid channel max response

Lysosomal acid glucosylceramidase (Homo sapiens), sequence (P04062 whole entry, looked up): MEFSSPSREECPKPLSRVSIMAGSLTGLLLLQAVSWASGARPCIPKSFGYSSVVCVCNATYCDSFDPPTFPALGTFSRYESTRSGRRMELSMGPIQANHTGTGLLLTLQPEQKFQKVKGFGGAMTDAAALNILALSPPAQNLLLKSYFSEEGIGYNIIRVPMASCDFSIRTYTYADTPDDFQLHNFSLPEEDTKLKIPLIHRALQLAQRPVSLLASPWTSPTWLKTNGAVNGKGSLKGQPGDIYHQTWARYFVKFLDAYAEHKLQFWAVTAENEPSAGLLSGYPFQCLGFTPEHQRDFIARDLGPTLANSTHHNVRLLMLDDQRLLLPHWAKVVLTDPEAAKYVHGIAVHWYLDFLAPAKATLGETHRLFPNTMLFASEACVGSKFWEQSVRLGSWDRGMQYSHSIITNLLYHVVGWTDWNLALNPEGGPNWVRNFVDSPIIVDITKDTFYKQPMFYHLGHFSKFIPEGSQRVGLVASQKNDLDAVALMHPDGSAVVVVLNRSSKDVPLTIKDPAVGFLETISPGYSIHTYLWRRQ
Glucocorticoid receptor (Homo sapiens), sequence (P04150 whole entry, looked up, the tested form may be a part): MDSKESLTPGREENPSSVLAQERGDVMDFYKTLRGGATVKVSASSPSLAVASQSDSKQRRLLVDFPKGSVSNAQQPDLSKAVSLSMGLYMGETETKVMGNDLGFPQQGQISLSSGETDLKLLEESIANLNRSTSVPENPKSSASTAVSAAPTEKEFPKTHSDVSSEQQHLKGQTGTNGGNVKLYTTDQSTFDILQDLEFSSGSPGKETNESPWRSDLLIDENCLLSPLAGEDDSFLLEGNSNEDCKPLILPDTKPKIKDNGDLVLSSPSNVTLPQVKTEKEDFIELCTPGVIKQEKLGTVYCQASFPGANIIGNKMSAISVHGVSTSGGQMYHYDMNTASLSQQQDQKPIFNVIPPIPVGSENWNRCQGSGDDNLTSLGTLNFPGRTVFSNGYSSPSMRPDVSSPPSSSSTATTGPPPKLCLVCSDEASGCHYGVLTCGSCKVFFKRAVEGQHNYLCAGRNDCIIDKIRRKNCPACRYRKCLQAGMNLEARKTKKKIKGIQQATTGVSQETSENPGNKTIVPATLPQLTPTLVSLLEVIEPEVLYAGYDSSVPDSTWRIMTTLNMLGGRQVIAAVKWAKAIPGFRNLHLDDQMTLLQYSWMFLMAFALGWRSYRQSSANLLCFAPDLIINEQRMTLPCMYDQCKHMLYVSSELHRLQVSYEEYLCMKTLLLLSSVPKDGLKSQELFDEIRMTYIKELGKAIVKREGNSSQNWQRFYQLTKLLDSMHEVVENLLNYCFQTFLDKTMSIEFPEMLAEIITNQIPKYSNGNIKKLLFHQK
3',5'-cyclic-AMP phosphodiesterase 4B (Homo sapiens), sequence (Q07343 whole entry, looked up): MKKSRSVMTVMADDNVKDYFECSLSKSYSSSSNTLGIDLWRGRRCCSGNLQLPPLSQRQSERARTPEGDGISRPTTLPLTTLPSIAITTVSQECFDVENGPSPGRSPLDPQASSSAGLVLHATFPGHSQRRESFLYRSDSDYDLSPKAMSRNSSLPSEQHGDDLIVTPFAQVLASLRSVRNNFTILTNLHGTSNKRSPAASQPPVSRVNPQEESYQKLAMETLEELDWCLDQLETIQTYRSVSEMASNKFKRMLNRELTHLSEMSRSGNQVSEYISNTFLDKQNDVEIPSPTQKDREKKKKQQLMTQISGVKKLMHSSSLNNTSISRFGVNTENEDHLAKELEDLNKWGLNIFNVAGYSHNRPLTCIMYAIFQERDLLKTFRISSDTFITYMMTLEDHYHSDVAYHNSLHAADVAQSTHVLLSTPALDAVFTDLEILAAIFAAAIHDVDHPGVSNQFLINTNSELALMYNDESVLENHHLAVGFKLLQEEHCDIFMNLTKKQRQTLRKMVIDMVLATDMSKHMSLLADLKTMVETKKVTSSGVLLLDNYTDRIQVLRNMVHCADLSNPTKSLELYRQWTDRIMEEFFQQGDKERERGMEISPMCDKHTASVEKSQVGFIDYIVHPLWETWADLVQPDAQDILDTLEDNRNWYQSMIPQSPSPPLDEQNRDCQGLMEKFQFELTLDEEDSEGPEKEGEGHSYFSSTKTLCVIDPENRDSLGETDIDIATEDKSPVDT
Dual specificity protein kinase CLK4 (Homo sapiens), sequence (Q9HAZ1 whole entry, looked up): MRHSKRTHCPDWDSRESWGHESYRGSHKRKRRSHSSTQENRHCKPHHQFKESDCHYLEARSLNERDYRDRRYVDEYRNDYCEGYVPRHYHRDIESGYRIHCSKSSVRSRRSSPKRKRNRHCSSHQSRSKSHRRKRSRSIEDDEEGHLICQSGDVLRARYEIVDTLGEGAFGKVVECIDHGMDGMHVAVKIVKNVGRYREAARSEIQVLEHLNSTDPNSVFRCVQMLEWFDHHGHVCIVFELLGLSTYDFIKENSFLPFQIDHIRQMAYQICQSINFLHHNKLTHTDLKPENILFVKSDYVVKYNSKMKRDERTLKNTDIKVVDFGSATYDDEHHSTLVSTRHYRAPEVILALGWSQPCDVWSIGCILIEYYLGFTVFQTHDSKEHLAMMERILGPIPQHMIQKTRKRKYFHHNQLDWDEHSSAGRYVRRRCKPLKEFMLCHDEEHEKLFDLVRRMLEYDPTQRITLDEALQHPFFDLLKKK
Ubiquitin carboxyl-terminal hydrolase 1 (Homo sapiens), sequence (O94782 whole entry, looked up): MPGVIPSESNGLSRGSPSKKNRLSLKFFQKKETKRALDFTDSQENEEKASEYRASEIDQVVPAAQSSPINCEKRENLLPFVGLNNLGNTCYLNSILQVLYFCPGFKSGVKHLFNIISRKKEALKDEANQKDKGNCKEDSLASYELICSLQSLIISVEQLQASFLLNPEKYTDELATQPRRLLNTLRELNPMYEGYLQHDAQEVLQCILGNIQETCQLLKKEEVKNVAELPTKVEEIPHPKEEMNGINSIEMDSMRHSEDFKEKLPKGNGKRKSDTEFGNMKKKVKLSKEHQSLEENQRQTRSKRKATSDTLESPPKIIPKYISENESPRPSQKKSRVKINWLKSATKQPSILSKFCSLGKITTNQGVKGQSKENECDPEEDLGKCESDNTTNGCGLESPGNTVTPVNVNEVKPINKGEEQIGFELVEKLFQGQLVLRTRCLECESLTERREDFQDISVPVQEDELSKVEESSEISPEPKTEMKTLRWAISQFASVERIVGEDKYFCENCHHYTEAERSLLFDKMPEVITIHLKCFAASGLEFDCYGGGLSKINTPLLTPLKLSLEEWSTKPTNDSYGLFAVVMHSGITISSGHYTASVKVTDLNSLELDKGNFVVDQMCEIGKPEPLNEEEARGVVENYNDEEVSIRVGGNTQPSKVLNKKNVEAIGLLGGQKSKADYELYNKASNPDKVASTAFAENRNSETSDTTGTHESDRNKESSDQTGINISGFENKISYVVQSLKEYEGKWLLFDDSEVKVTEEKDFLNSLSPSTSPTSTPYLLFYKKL
Cytochrome P450 3A4 (Homo sapiens), sequence (P08684 whole entry, looked up): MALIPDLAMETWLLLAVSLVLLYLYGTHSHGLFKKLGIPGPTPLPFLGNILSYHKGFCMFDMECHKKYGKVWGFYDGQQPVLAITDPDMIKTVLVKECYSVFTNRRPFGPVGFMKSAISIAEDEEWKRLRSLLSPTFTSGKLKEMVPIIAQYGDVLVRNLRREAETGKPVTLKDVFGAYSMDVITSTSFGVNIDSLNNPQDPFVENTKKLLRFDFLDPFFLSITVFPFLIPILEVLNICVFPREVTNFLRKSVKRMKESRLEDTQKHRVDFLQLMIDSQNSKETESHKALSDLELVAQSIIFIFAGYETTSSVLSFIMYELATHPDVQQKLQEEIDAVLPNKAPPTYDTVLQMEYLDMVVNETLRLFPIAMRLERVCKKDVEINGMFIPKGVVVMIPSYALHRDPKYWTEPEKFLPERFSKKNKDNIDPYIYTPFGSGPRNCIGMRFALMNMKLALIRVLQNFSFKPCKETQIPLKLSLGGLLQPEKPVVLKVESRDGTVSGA

CN(C)C(=O)c1ccc(-c2cc(-n3ccnc3)ncn2)cc1
14.1%: max response [9, 17]
inactive: Potency [1] > 11.4 µM | activity change, negative = inhibition [2] -15.5% | activity change, negative = inhibition [3] 7.69% | activity, negative = inhibition [4] 7.04% | Potency [5] > 46 µM | Potency [6] > 46 µM | outcome [7] | Potency [8] | activity change, negative = inhibition [9] 4.31% | Potency [13] | Potency [14]
16.5%: max response [9, 18]
active: Potency [10] 11.2 µM | Potency [11] 10 µM | Potency [12] 12.6 µM

COCCn1c(=O)cnc2cnc(OC)nc21
24.8%: max response [9, 18]
19.3%: max response [9, 17]
inactive: Potency [1] > 11.4 µM | activity change, negative = inhibition [2] -9.59% | activity change, negative = inhibition [3] 1.87% | activity, negative = inhibition [4] -10.3% | Potency [6] > 46 µM | outcome [7] | Potency [8] | activity change, negative = inhibition [9] 6.21% | Potency [10] | Potency [11] | Potency [12] | Potency [13] | Potency [14]

Cc1noc(C)c1-c1cc(NCCN2CCOCC2)ncn1
23.5%: max response [9, 17]
inactive: Potency [1] > 11.4 µM | activity change, negative = inhibition [2] 27.9% | activity change, negative = inhibition [3] 20.1% | activity, negative = inhibition [4] 0.606% | Potency [5] > 46 µM | Potency [6] > 46 µM | outcome [7] | Potency [8] | activity change, negative = inhibition [9] 6.08% | Potency [12] | Potency [13] | Potency [14]
active: Potency [10] 25.1 µM | Potency [11] 22.4 µM
29.1%: max response [9, 18]

COCCn1c(=O)c(-c2cn(C)c3ccccc23)nc2cnc(Oc3cccc(Cl)c3)nc21
23.7%: max response [9, 17]
inactive: Potency [1] > 11.4 µM | activity change, negative = inhibition [2] -7.97% | activity change, negative = inhibition [3] 5.68% | activity, negative = inhibition [4] 3.06% | Potency [5] > 9.22 µM | Potency [6] > 46 µM | Potency [8] | activity change, negative = inhibition [9] -4.01% | Potency [10] | Potency [11] | Potency [12] | Potency [13] | Potency [14]
16.7%: max response [9, 18]

CN(C)Cc1ccccc1-c1nc(NC2CCNCC2)c2ccccc2n1
7.24%: max response [9, 18]
8.01%: max response [9, 17]
inactive: Potency [1] > 11.4 µM | activity change, negative = inhibition [2] 24.8% | activity change, negative = inhibition [3] -15% | Potency [5] > 46 µM | Potency [6] > 46 µM | outcome [7] | Potency [8] | activity change, negative = inhibition [9] 2.42% | Potency [10] | Potency [11] | Potency [12] | Potency [14]

CCNc1ncc2nc(-c3ccc(Cl)cc3)c(=O)n(CCC#N)c2n1
inactive: Potency [1] > 11.4 µM | activity change, negative = inhibition [2] 8.5% | activity change, negative = inhibition [3] -14.8% | activity, negative = inhibition [4] 14.5% | Potency [5] > 9.22 µM | Potency [6] > 46 µM | outcome [7] | Potency [8] | activity change, negative = inhibition [9] 8.4% | Potency [10] | Potency [11] | Potency [12] | Potency [13] | Potency [14]
15.3%: max response [9, 17]
24.2%: max response [9, 18]

COc1ccc(-c2nc3cnc(Oc4cccc(Cl)c4)nc3n(CCC#N)c2=O)cc1
13.8%: max response [9, 17]
inactive: Potency [1] > 11.4 µM | activity change, negative = inhibition [2] -19.7% | activity, negative = inhibition [4] -7.46% | Potency [5] > 9.22 µM | Potency [6] > 46 µM | outcome [7] | Potency [8] | activity change, negative = inhibition [9] 2.97% | Potency [10] | Potency [11] | Potency [12] | Potency [13] | Potency [14]
14.8%: max response [9, 18]

Cc1noc(C)c1-c1cncnc1NCCN1CCOCC1
active: Potency [15] 6.31 µM
inactive: Potency [1] > 11.4 µM | activity change, negative = inhibition [2] 4.2% | activity change, negative = inhibition [3] -5.64% | activity, negative = inhibition [4] -2.23% | Potency [5] > 46 µM | outcome [7] | Potency [8] | Potency [16] | activity change, negative = inhibition [9] 3.95% | Potency [10] | Potency [11] | Potency [12] | Potency [13] | Potency [14]
14.6%: max response [9, 18]
12.2%: max response [9, 17]
